Reference: PubChem BioAssay (NCATS)
Results filed as inconclusive are left out. Active and inactive are the calls of the source. Calls come from the whole dose curve; as a rule, active = well fitted inhibition curve with a large enough effect; inconclusive = small, poorly fitted or top-dose-only effect; inactive = flat fitted curve, though single readings scatter.

How the values were obtained:
Assay in all cases: qHTS profiling for inhibitors of Plasmodium falciparum proliferation (AID 504749); note: nearly all actives have a fitted effect of over 60% in size
Settings in all cases: P. falciparum in erythrocytes, SYBR Green DNA, 72 h; series mostly up to 28.7 µM
[1] = system: CP238
Outline: (§1)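 SYBR Green fluorescence of parasite DNA, read after lysis and overnight dark incubation, measured growth over 72 h in erythrocyte culture at 0.3% parasitemia and 2.5% hematocrit. Data normalised to DMSO and 0.29 uM artemisinin, with plate-drift correction.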

[2] = system: CP247
Outline: as §1

[3] = system: CP250
Outline: as §1

[4] = system: CP252
Outline: as §1

[5] = system: CP256
Outline: as §1

[6] = system: CP260
Outline: as §1

[7] = system: CP265
Outline: as §1

[8] = system: CP286
Outline: as §1

[9] = system: DFO2036
Outline: as §1

[10] = system: Dd2
Outline: as §1

[11] = system: ECU
Outline: as §1

[12] = system: FAB9
Outline: as §1

[13] = system: HB3
Outline: as §1

[14] = system: ICS
Outline: as §1

[15] = system: JCK
Outline: as §1

[16] = system: N140
Outline: as §1

[17] = system: P93_24
Outline: as §1

[18] = system: P94_40
Outline: as §1

[19] = system: PAD
Outline: as §1

[20] = system: PC15
Outline: as §1

[21] = system: PC49
Outline: as §1

[22] = system: SC27B
Outline: as §1

[23] = system: TAB109
Outline: as §1

[24] = system: TAB113
Outline: as §1

[25] = system: TAB165
Outline: as §1

Measured: Potency
Potency is the fitted concentration of half-maximal effect.

CN1C[C@H](C(=O)N[C@]2(C)O[C@@]3(O)C4CCCN4C(=O)[C@H](Cc4ccccc4)N3C2=O)C[C@@H]2c3cccc4[nH]cc(c34)C[C@H]21 (stereo not given in full)
active: [1] 5.62 µM | [2] 7.08 µM | [3] 11.2 µM | [4] 6.31 µM | [5] 7.94 µM | [6] 2 µM | [7] 5.62 µM | [8] 3.98 µM | [9] 7.94 µM | [10] 2.82 µM | [11] 1.12 µM | [12] 10 µM | [13] 2.24 µM | [14] 0.1 µM | [15] 10 µM | [16] 0.891 µM | [17] 1.41 µM | [18] 3.16 µM | [19] 0.355 µM | [20] 1.12 µM | [21] 1.78 µM | [22] 2.24 µM | [23] 7.08 µM | [24] 3.55 µM | [25] 1.41 µM
